Consider 38 compounds from PubChem BioAssay.

Unmarked numbers belong to inactive results. Active and inactive are the calls of the source.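 The calls were made as follows: active = inhibition at or above 50% relative to wild type and mutant plate controls; inactive = inhibition below 50%.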

In general, inhibition refers to the drop in the measured response relative to a control, in per cent.

The experiment in a line: inhibitors of Chlamydomonas gravitaxis, primary screen, whole organism, Chlamydomonas reinhardtii, WT vs cilia-less mutant, absorbance, 96-well (AID 463189).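 Also: 0% = wild type cc124 cells in DMSO and 100% = ciliumless bld1 mutant cells.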 Particulars: OD600 absorbance, 2 days, at 10 µM, active compounds read high.
Regarding `Cc1c(CC(C)(C)C(=O)O)n(Cc2ccc(Cl)cc2)c2ccc(F)cc12`, the inhibition was 1.93%.

As for `COc1cc([C@@H]2c3cc4c(cc3[C@H](O)C3COC(=O)[C@@H]32)OCO4)cc(OC)c1OC` (stereo partly drawn), the inhibition is 0.089%.

Turning to `c1ccc(-c2ccccn2)nc1`, the inhibition was 1.35%.

For `N#C/C(=C\c1ccc(O)c(O)c1)C(=O)Nc1ccccc1`, the inhibition was 5.13%.

Turning to `O=C1C2C=CC=CC2=NC(=S)N1CCN1CCC(=C(c2ccc(F)cc2)c2ccc(F)cc2)CC1` (stereo not drawn), the inhibition is -0.94%.

Take `CNc1cc(NS(=O)(=O)c2ccc(N)cc2)nc(NC)n1`: the inhibition was -3.79%.

`N#C/C(=C\c1ccc(O)c(O)c1)C(=O)NCCCNC(=O)/C(C#N)=C/c1ccc(O)c(O)c1`: the inhibition is 1.37%.

For the compound `N[C@H](C(=O)O)[C@H]1C[C@@H]1C(=O)O`, the inhibition is 2.25%.

Consider `CC(N)(Cc1ccc(O)cc1)C(=O)O` (stereo not drawn), for which the inhibition was 1.6%.

As to `CCCCCCCC/C=C\CCCCCCCC(=O)NCCO`, the inhibition was -7.05%.

With `CC1=C(/C=C/C(C)=C/C=C/C(C)=C\C(=O)O)C(C)(C)CCC1`, the inhibition is -3.51%.

`c1ccc([C@H]2CN3CCSC3=N2)cc1`: the inhibition is -1.39%.

Turning to `CN[C@H](CC(C)C)C(=O)N[C@H]1C(=O)N[C@@H](CC(N)=O)C(=O)N[C@H]2C(=O)N[C@H]3C(=O)N[C@H](C(=O)N[C@H](C(=O)O)c4cc(O)cc(O)c4-c4cc3ccc4O)[C@H](O)c3ccc(c(Cl)c3)Oc3cc2cc(c3O[C@@H]2O[C@H](CO)[C@@H](O)[C@H](O)[C@H]2O[C@H]2C[C@](C)(N)[C@H](O)[C@H](C)O2)Oc2ccc(cc2Cl)[C@H]1O`, the inhibition was 15.1%.

In the case of `CN1C[C@H](C(=O)N[C@]2(C)O[C@@]3(O)[C@@H]4CCCN4C(=O)[C@H](Cc4ccccc4)N3C2=O)C[C@@H]2c3cccc4[nH]cc(c34)C[C@H]21`, the inhibition was -12.5%.

Turning to `N#CC(=C(\N)Sc1ccccc1N)/C(C#N)=C(/N)Sc1ccccc1N`, the inhibition is 13.7%.

Take `CNC(=O)[C@H]1O[C@@H](n2cnc3c(NCc4ccc(I)cc4)nc(Cl)nc32)[C@H](O)[C@@H]1O`: the inhibition was 0.705%.

As for `CCN(CC)CCCC(C)Nc1c2ccc(Cl)cc2nc2ccc(OC)cc12` (stereo not drawn), the inhibition was 16.9%.

`NC(=NCc1ccc(Cl)c(Cl)c1)NC(=O)c1nc(Cl)c(N)nc1N`: the inhibition was 7.67%.

In the case of `O=C(O)CCC(=O)N1CCCC1C(=O)O` (stereo not drawn), the inhibition is 0.347%.

As to `Cc1cc2c(cc1Cl)N(C(=O)Nc1ccnc3ccccc13)CC2`, the inhibition is -0.614%.

For the compound `CN(C)CCOC(=O)COc1ccc(Cl)cc1`, the inhibition was 5.22%.

For the compound `COC(=O)[C@H]1[C@H]2C[C@H]3c4[nH]c5ccccc5c4CCN3C[C@H]2CC[C@@H]1O`, the inhibition was 6.15%.

For the compound `CC1(NCC(O)COc2cccc3[nH]ccc23)CCC(C(C)(C)NC(=O)CBr)CC1` (stereo not drawn), the inhibition was 5.45%.

In the case of `NC(N)=NC(=O)Cc1c(Cl)cccc1Cl`, the inhibition was 4.12%.

Turning to `CCSC(=N)N`, the inhibition is 4.79%.

Turning to `O=C1C(SCCO)=C(SCCO)C(=O)c2ccccc21`, the inhibition was 152% (active).

Regarding `CCCCCCC/C=C\CCCCCCCCC(=O)O`, the inhibition is 9.07%.

As to `CCN(CC)CCOC(=O)c1ccc(N)cc1`, the inhibition was -0.871%.

Regarding `CN1CCN(CC/C=C2/c3ccccc3Sc3ccc(S(=O)(=O)N(C)C)cc32)CC1`, the inhibition was 19.2%.

As to `Nc1nc(Cl)nc2c1ncn2[C@@H]1O[C@H](COP(=O)(O)OP(=O)(O)OP(=O)(O)O)[C@H](O)C1O` (stereo partly drawn), the inhibition is 0.076%.

Take `CC(=O)O[C@H]1CC2(C)[C@@H](C[C@@H](O)[C@H]3[C@@]4(C)CC[C@@H](O)[C@@H](C)[C@@H]4CC[C@@]32C)C1=C(CCC=C(C)C)C(=O)O` (stereo partly drawn): the inhibition is 1.57%.

Take `COc1cc(C(O)CO)ccc1OS(=O)(=O)O` (stereo not drawn): the inhibition was -4.77%.

As to `Nc1nc(Cl)nc2c1ncn2[C@@H]1O[C@H](CO)[C@H](O)C1O` (stereo partly drawn), the inhibition was 1.82%.

For the compound `CCCOC(=O)c1c(-c2ccccc2)nc(CC)c(C(=O)SCC)c1CCC`, the inhibition is 10.6%.

Turning to `CC(C)(C)c1onc(OCP(=O)(O)O)c1CC(N)C(=O)O` (stereo not drawn), the inhibition is 9%.

In the case of `C#CCn1c(=O)c2c(ncn2C)n(C)c1=O`, the inhibition is 3.25%.

Regarding `CN(C)CC[C@@H](c1ccc(Cl)cc1)c1ccccn1`, the inhibition is 32.3%.

As for `CC(C)Cc1ccc([C@H](C)C(=O)O)cc1`, the inhibition is 8.1%.
